Screening data (PubChem)
p47phox inh = p47phox (human) inhibition | p47phox/p22phox peptide binding, fluorescence polarization, 2 h | inhibition, % at 24.7 µM | 0.53% of 220,000 active | AID 1274;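 note: 0% = p47phox with labelled peptide and 100% = labelled peptide alone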
Mcl1-Noxa inh = disrupts binding of human Mcl-1 to Noxa peptide; Q07820; TR-FRET Mcl-1/Noxa peptide binding, 2 h; inhibition, % at 21.7 µM; 1.5% of 220,000 active;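 active = compounds that cut the protein-peptide binding signal by more than 50% relative to plate controls in a single-dose test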;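 note: His-tagged Mcl-1 with rhodamine Noxa BH3 peptide and terbium anti-His antibody; 0% = Mcl-1 plus Noxa peptide wells and 100% = peptide-only wells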
Mcl1 Bid PPI = disrupts binding of human Mcl-1 to Bid peptide; Q07820; TR-FRET Mcl-1/Bid-Dy647 peptide binding, 1536-well; inhibition, % at 21.7 µM; 0.97% of 220,000 active; AID 1021;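 active = compounds that cut the binding signal by more than half at the single screening dose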;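 note: His-tagged Mcl-1 with europium anti-His antibody binding Bid BH3 peptide; 0% = Mcl-1 plus peptide wells and 100% = peptide-only wells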
Mcl-1 Bim block = inhibitors of Bim-Mcl-1 interaction, human; Q07820; Bead-based flow cytometry, Bim peptide-Mcl-1 binding; inhibition, % at 10 µM; 0.1% of 190,000 active; in the data active = inhibition above about 40%;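 note: 0% = no compound tracer wells and 100% = peptide blocker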
14-3-3 Bad PPI = disrupts binding of bovine 14-3-3 zeta to phospho-Bad peptide. TR-FRET 14-3-3zeta/Dy647-pBad peptide displacement, 1 h. inhibition, % at 21.7 µM. 0.71% of 220,000 active;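 active = inhibition above about 70%, limit read from the data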;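 note: 0% = full 14-3-3 plus peptide FRET controls and 100% = background without 14-3-3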
eIF4E-4G inh = inhibitors of eIF4E and eIF4G interaction in translation initiation; AID 782; TR-FRET eIF4E-eIF4GI(517-606) binding, 2 h; 0.37% of 220,000 active; P63073+Q04637; inhibition, % at 21.7 µM;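 note: 0% = full FRET control wells and 100% = background wells lacking eIF4GI fragment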
Numbers without * were called inactive. Hits are enriched below; roughly 3.3% of the tested compounds scored in any of these assays.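 Rule for the calls, unless noted: active = inhibition above about 30% (limit read from the data); inactive = the rest.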

Screening CC(C)(C=O)C1=CC(=O)c2ccccc2C1=O returned p47phox inh 18, Mcl1-Noxa inh 85*, Mcl1 Bid PPI 20, Mcl-1 Bim block -2, 14-3-3 Bad PPI 2 and eIF4E-4G inh 16.
For O=[N+]([O-])c1ccc(/C=N/n2c(CO)nc3ccccc32)s1 the results were p47phox inh 6, Mcl1-Noxa inh 58*, Mcl1 Bid PPI 30, Mcl-1 Bim block -6, 14-3-3 Bad PPI 10 and eIF4E-4G inh 1.
CC(=O)N1N=C(c2ccc(C)o2)CC1c1cccc(F)c1 (centres undefined) was read as p47phox inh 5, Mcl1-Noxa inh 1, Mcl1 Bid PPI -47, Mcl-1 Bim block -1, 14-3-3 Bad PPI -10 and eIF4E-4G inh -2.
Screening N#Cc1c(NC(=O)CSc2ccccn2)oc(-c2ccccc2)c1-c1ccccc1 returned p47phox inh -63, Mcl1-Noxa inh 21, Mcl1 Bid PPI 8, Mcl-1 Bim block -1, 14-3-3 Bad PPI -2 and eIF4E-4G inh 1.
Screening CC(=O)c1ccc(NC(=O)C2CC(c3ccc(F)cc3)=NO2)cc1 (centres undefined) returned p47phox inh 6, Mcl1-Noxa inh 20, Mcl1 Bid PPI -5, Mcl-1 Bim block -2, 14-3-3 Bad PPI -5 and eIF4E-4G inh 1.
`Cc1nn(Cc2ccc(F)cc2)c2sc(C(=O)Nc3ccc(N4CCOCC4)cc3N3CCOCC3)cc12` gave p47phox inh 2, Mcl1-Noxa inh 76*, Mcl1 Bid PPI -62, Mcl-1 Bim block -5, 14-3-3 Bad PPI 4 and eIF4E-4G inh -1.
O=C(COC(=O)c1ccccc1O)Nc1cc([N+](=O)[O-])ccc1Cl was read as p47phox inh -5, Mcl1-Noxa inh 10, Mcl1 Bid PPI -5, 14-3-3 Bad PPI -1 and eIF4E-4G inh 7.
CN(C)c1ccc(C(CNS(=O)(=O)c2ccc(F)c(F)c2)c2c[nH]c3ccccc23)cc1 (centres undefined) was read as p47phox inh -32, Mcl1-Noxa inh 21, Mcl1 Bid PPI -56, Mcl-1 Bim block -5, 14-3-3 Bad PPI -13 and eIF4E-4G inh 2.
`O=C(CSc1nnc(-c2ccncc2)o1)NCc1ccccc1Cl` gave p47phox inh -3, Mcl1-Noxa inh 1, Mcl1 Bid PPI 101*, Mcl-1 Bim block 0, 14-3-3 Bad PPI -2 and eIF4E-4G inh 4.
Screening CCCCCCCCCCCCS(=O)(=O)CCC(=O)O returned p47phox inh -10, Mcl1-Noxa inh 11, Mcl1 Bid PPI 5, 14-3-3 Bad PPI 6 and eIF4E-4G inh 6.
Oc1[nH]c2ccccc2c1N=Nc1ncnc2c1oc1ccccc12 was read as p47phox inh -16, Mcl1-Noxa inh 65*, Mcl1 Bid PPI 10, 14-3-3 Bad PPI 46 and eIF4E-4G inh 13.
Cc1nc(SCC(=O)Nc2ccc3c(c2)OCCO3)c2oc3ccccc3c2n1 was read as p47phox inh 14, Mcl1-Noxa inh -111, Mcl1 Bid PPI 29, Mcl-1 Bim block -3, 14-3-3 Bad PPI 38 and eIF4E-4G inh -9.
CCn1c(=O)c2c3c(sc2n2c(=S)[nH]nc12)CCC3 was read as p47phox inh 4, Mcl1-Noxa inh 4, Mcl1 Bid PPI 9, Mcl-1 Bim block 3, 14-3-3 Bad PPI 12 and eIF4E-4G inh 52*.
For OC(CNCc1ccccc1Cl)C(F)(F)F (centres undefined) the results were p47phox inh -2, Mcl1-Noxa inh 12, Mcl1 Bid PPI -25, Mcl-1 Bim block 0, 14-3-3 Bad PPI 82* and eIF4E-4G inh 1.
Screening CCOC(=O)c1sc(N)c(C(=O)Nc2ccccc2OC)c1C returned p47phox inh -3, Mcl1-Noxa inh -4, Mcl1 Bid PPI -17, Mcl-1 Bim block -5, 14-3-3 Bad PPI 7 and eIF4E-4G inh -2.
O=C(O)c1ccc(Cl)c(S(=O)(=O)Nc2ccc3[nH]c(=O)[nH]c3c2)c1 was read as p47phox inh -11, Mcl1-Noxa inh 56*, Mcl1 Bid PPI -3, 14-3-3 Bad PPI 7 and eIF4E-4G inh 12.
`Cc1ccc2c(c1)C1(C)C(C(C)(C)N2C=O)C1(Cl)Cl` (centres undefined) gave p47phox inh -7, Mcl1-Noxa inh -21, Mcl1 Bid PPI -1, 14-3-3 Bad PPI 4 and eIF4E-4G inh -1.
